In PubChem BioAssay AID1159580 (chemical genetic matrix, 2015):
About 2,000 (36%) of roughly 5,500 compounds were called active. Inconclusive results (about 18%) are left out. No stated cut-off is given here; in the data, active means normalized growth mostly below about 0.91 (no sharp cut-off); inconclusive means no clear call, values can overlap the other calls; inactive means mostly above about 0.92. Some of the results follow.

Test: chemical genetic growth profiling, strain panel (AID 1159580);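 further: tested at 20 µM; growth read once vehicle control cultures reached saturation at 30 °C; 1 = growth at the plate median or of vehicle wells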
Details: S. cerevisiae deletion strains, growth OD
[1] = locus YMR307W, strain GAS1, stronger effect = lower value
[2] = locus YNL128W, strain TEP1, stronger effect = lower value
[3] = locus YPL055C, strain LGE1, stronger effect = lower value
[4] = locus YAL013W, strain DEP1, stronger effect = lower value
[5] = locus YBR229C, strain ROT2, stronger effect = lower value
[6] = locus YDL101C, strain DUN1, stronger effect = lower value
[7] = locus YEL061C, strain CIN8, stronger effect = lower value
[8] = locus YGR078C, strain PAC10, stronger effect = lower value
[9] = locus YGR229C, strain SMI1, stronger effect = lower value
[10] = locus YHR030C, strain SLT2, stronger effect = lower value
[11] = locus YJL187C, strain SWE1, stronger effect = lower value
[12] = locus YJR043C, strain POL32, stronger effect = lower value
[13] = locus YKL190W, strain CNB1, stronger effect = lower value
[14] = locus YLR039C, strain RIC1, stronger effect = lower value
[15] = locus YLR262C, strain YPT6, stronger effect = lower value
[16] = locus YMR263W, strain SAP30, stronger effect = lower value
[17] = locus YNL153C, strain GIM3, stronger effect = lower value
[18] = locus YPL241C, strain CIN2, stronger effect = lower value
[19] = locus YDR150W, strain NUM1, stronger effect = lower value
[20] = locus YHR087W, strain rtc3, stronger effect = lower value
[21] = locus YJR075W, strain HOC1, stronger effect = lower value
[22] = locus YLR058C, strain SHM2 (second series), stronger effect = lower value
[23] = locus YLR085C, strain ARP6, stronger effect = lower value
[24] = locus YML094W, strain GIM5, stronger effect = lower value
[25] = locus YMR219W, strain ESC1, stronger effect = lower value
[26] = locus YNL298W, strain CLA4 (second series), stronger effect = lower value
[27] = locus YNL322C, strain KRE1, stronger effect = lower value
[28] = locus YNR030W, strain Alg12, stronger effect = lower value
[29] = locus YPR135W, strain CTF4, stronger effect = lower value

Measured: normalized growth

Nc1nc2ccc(Cl)cc2c2nc(-c3ccco3)nn12
active: locus YAL040C, strain CLN3, stronger effect = lower value 0.734 | locus YER002W, strain NOP16, stronger effect = lower value 0.74 | [2] 0.632 | locus YNL175C, strain NOP13, stronger effect = lower value 0.664 | locus YNL197C, strain WHI3, stronger effect = lower value 0.81 | locus YNL224C, strain SQS1, stronger effect = lower value 0.729 | locus YOR083W, strain WHI5 (second series), stronger effect = lower value 0.473
inactive: locus YCL061C, strain MRC1 (second series), stronger effect = lower value 0.988 | locus YDR363W, strain ESC2, stronger effect = lower value 0.926 | [1] 0.969 | [3] 0.909

CC(=O)O[C@@](C)(CCC=C(C)C)C1CC=C(C)CC1 (stereo partly drawn)
inactive: [4] 1.02 | locus YAL021C, strain ccr4, stronger effect = lower value 1.01 | locus YAL026C, strain drs2, stronger effect = lower value 0.989 | locus YAL030W, strain snc1, stronger effect = lower value 0.987 | locus YBL061C, strain skt5, stronger effect = lower value 0.979 | locus YBR009C, strain hhf1, stronger effect = lower value 1.01 | locus YBR021W, strain FUR4, stronger effect = lower value 1.03 | locus YBR023C, strain chs3, stronger effect = lower value 0.986 | locus YBR171W, strain sec66, stronger effect = lower value 0.981 | [5] 1.02 | locus YBR231C, strain swc5, stronger effect = lower value 0.996 | locus YBR279W, strain paf1, stronger effect = lower value 0.987 | locus YCL011C, strain gbp2, stronger effect = lower value 0.983 | locus YCL016C, strain dcc1, stronger effect = lower value 0.996 | locus YCL029C, strain bik1, stronger effect = lower value 0.992 | locus YCL069W, strain vba3, stronger effect = lower value 0.983 | locus YCR088W, strain abp1, stronger effect = lower value 0.983 | locus YDL005C, strain med2, stronger effect = lower value 0.978 | locus YDL035C, strain GPR1, stronger effect = lower value 1.01 | locus YDL040C, strain nat1, stronger effect = lower value 0.988 | locus YDL074C, strain BRE1, stronger effect = lower value 1.03 | [6] 1.03 | locus YDL185W, strain tfp1, stronger effect = lower value 0.988 | locus YDL192W, strain arf1, stronger effect = lower value 1 | locus YDR001C, strain nth1, stronger effect = lower value 0.991 | locus YDR069C, strain doa4, stronger effect = lower value 0.966 | locus YDR101C, strain arx1, stronger effect = lower value 0.97 | locus YDR137W, strain rgp1, stronger effect = lower value 0.976 | locus YDR159W, strain sac3, stronger effect = lower value 0.982 | locus YDR162C, strain NBP2, stronger effect = lower value 1.05 | locus YDR195W, strain ref2 0.982 | locus YDR297W, strain sur2, stronger effect = lower value 0.974 | locus YDR318W, strain mcm21, stronger effect = lower value 0.997 | locus YDR334W, strain swr1, stronger effect = lower value 0.985 | locus YDR335W, strain msn5, stronger effect = lower value 0.986 | locus YDR388W, stronger effect = lower value 0.994 | locus YDR392W, strain spt3, stronger effect = lower value 0.973 | locus YDR502C, strain sam2, stronger effect = lower value 0.978 | locus YEL003W, strain gim4, stronger effect = lower value 0.993 | locus YEL037C, strain rad23, stronger effect = lower value 0.991 | locus YEL061C, strain CIN8 (second series), stronger effect = lower value 0.978 | [7] 1.02 | locus YER015W, strain faa2, stronger effect = lower value 0.994 | locus YER016W, strain bim1, stronger effect = lower value 0.992 | locus YER110C, stronger effect = lower value 0.985 | locus YER111C, strain swi4, stronger effect = lower value 0.981 | locus YER155C, strain BEM2 (second series), stronger effect = lower value 1.01 | locus YER155C, strain BEM2, stronger effect = lower value 1.02 | locus YER167W, strain BCK2, stronger effect = lower value 1 | locus YFR010W, strain ubp6, stronger effect = lower value 0.973 | locus YGL078C, strain dbp3, stronger effect = lower value 0.995 | locus YGL086W, strain mad1, stronger effect = lower value 0.991 | locus YGL167C, strain pmr1, stronger effect = lower value 0.991 | locus YGL173C, strain kem1, stronger effect = lower value 0.984 | locus YGL227W, strain vid30, stronger effect = lower value 0.986 | locus YGL240W, strain doc1, stronger effect = lower value 0.992 | locus YGL248W, strain PDE1, stronger effect = lower value 1.05 | locus YGL253W, strain hxk2, stronger effect = lower value 0.987 | [8] 1.05 | locus YGR135W, strain pre9, stronger effect = lower value 1.02 | [9] 0.998 | locus YGR252W, strain gcn5, stronger effect = lower value 1.01 | locus YHR013C, strain ard1, stronger effect = lower value 1 | locus YHR027C, strain rpn1, stronger effect = lower value 0.983 | [10] 1.02 | locus YHR079C, strain IRE1 (second series), stronger effect = lower value 0.985 | locus YHR094C, strain hxt1, stronger effect = lower value 1 | locus YHR129C, strain ARP1, stronger effect = lower value 1.02 | locus YHR142W, strain chs7, stronger effect = lower value 0.999 | locus YHR200W, strain rpn10, stronger effect = lower value 0.992 | locus YIL066C, strain RNR3, stronger effect = lower value 1.04 | locus YIL073C, strain SPO22, stronger effect = lower value 1 | locus YIL125W, strain kgd1, stronger effect = lower value 1 | locus YIR030C, strain dcg1, stronger effect = lower value 0.992 | locus YJL092W, strain hpr5, stronger effect = lower value 0.988 | locus YJL095W, strain BCK1 (second series), stronger effect = lower value 0.998 | locus YJL095W, strain BCK1, stronger effect = lower value 1.06 | locus YJL115W, strain asf1, stronger effect = lower value 0.989 | locus YJL129C, strain trk1, stronger effect = lower value 0.981 | locus YJL134W, strain LCB3, stronger effect = lower value 1.01 | locus YJL154C, strain vps35, stronger effect = lower value 0.984 | locus YJL164C, strain tpk1, stronger effect = lower value 0.994 | locus YJL166W, strain qcr8, stronger effect = lower value 0.983 | locus YJL168C, strain set2, stronger effect = lower value 0.999 | locus YJL187C, strain SWE1 (second series), stronger effect = lower value 1.04 | [11] 0.991 | [12] 1.04 | locus YKL009W, strain mrt4, stronger effect = lower value 0.962 | locus YKL068W, stronger effect = lower value 0.997 | locus YKL085W, strain MDH1 (second series), stronger effect = lower value 0.994 | locus YKL085W, strain MDH1, stronger effect = lower value 0.994 | locus YKL160W, strain elf1, stronger effect = lower value 0.993 | [13] 1.01 | locus YKR001C, strain vps1, stronger effect = lower value 0.987 | locus YKR026C, strain gcn3, stronger effect = lower value 0.99 | locus YKR091W, strain srl3, stronger effect = lower value 0.982 | locus YLL001W, strain dnm1, stronger effect = lower value 0.993 | locus YLL026W, stronger effect = lower value 0.985 | locus YLL041C, strain sdh2, stronger effect = lower value 1.01 | locus YLR027C, strain aat2, stronger effect = lower value 0.985 | [14] 1.05 | locus YLR058C, strain SHM2, stronger effect = lower value 1.04 | locus YLR102C, strain apc9, stronger effect = lower value 0.986 | locus YLR221C, strain rsa3, stronger effect = lower value 0.972 | locus YLR258W, strain gsy2, stronger effect = lower value 1.01 | locus YLR262C, strain YPT6 (second series), stronger effect = lower value 0.959 | [15] 1.04 | locus YLR268W, strain sec22, stronger effect = lower value 1 | locus YLR320W, strain mms22, stronger effect = lower value 0.975 | locus YLR330W, strain CHS5, stronger effect = lower value 1.03 | locus YLR342W, strain FKS1 (second series), stronger effect = lower value 1.09 | locus YLR342W, strain FKS1, stronger effect = lower value 0.974 | locus YLR357W, strain rsc2, stronger effect = lower value 0.951 | locus YLR370C, strain arc18, stronger effect = lower value 0.983 | locus YLR371W, strain rom2, stronger effect = lower value 0.997 | locus YLR384C, strain iki3, stronger effect = lower value 0.973 | locus YLR418C, strain cdc73, stronger effect = lower value 0.988 | locus YML016C, strain PPZ1, stronger effect = lower value 1.02 | locus YML032C, strain rad52, stronger effect = lower value 1.01 | locus YML120C, strain ndi1, stronger effect = lower value 0.985 | locus YML124C, strain tub3, stronger effect = lower value 0.992 | locus YMR058W, strain fet3, stronger effect = lower value 0.995 | locus YMR078C, strain ctf18, stronger effect = lower value 0.971 | locus YMR125W, strain sto1, stronger effect = lower value 0.983 | locus YMR129W, stronger effect = lower value 1 | locus YMR205C, strain PFK2, stronger effect = lower value 0.988 | locus YMR223W, strain ubp8, stronger effect = lower value 1.04 | locus YMR231W, strain pep5, stronger effect = lower value 0.994 | [16] 1.04 | [1] 1.11 | locus YNL067W, strain RPL9B, stronger effect = lower value 1.04 | locus YNL071W, strain lat1, stronger effect = lower value 0.99 | [17] 1.04 | locus YNL209W, strain ssb2, stronger effect = lower value 0.984 | locus YNL233W, strain BNI4, stronger effect = lower value 1.04 | locus YNL248C, strain rpa49, stronger effect = lower value 0.975 | locus YNL250W, strain rad50, stronger effect = lower value 1.01 | locus YNL271C, strain bni1, stronger effect = lower value 0.998 | locus YNL298W, strain CLA4, stronger effect = lower value 0.996 | locus YNL307C, strain MCK1, stronger effect = lower value 0.996 | locus YNL322C, strain KRE1 (second series), stronger effect = lower value 0.99 | locus YNR049C, strain mso1, stronger effect = lower value 1 | locus YNR052C, strain pop2, stronger effect = lower value 0.995 | locus YOL006C, strain TOP1, stronger effect = lower value 1.14 | locus YOL012C, strain htz1 0.898 | locus YOL147C, strain pex11, stronger effect = lower value 0.984 | locus YOR001W, strain rrp6, stronger effect = lower value 0.973 | locus YOR061W, strain CKA2, stronger effect = lower value 1.03 | locus YOR069W, strain VPS5, stronger effect = lower value 1.01 | locus YOR070C, strain gyp1, stronger effect = lower value 0.982 | locus YOR080W, strain dia2, stronger effect = lower value 0.991 | locus YOR083W, strain WHI5, stronger effect = lower value 0.999 | locus YOR106W, strain vam3, stronger effect = lower value 0.975 | locus YOR136W, strain idh2, stronger effect = lower value 0.988 | locus YOR144C, strain elg1, stronger effect = lower value 0.983 | locus YOR184W, strain ser1, stronger effect = lower value 0.962 | locus YOR265W, strain rbl2, stronger effect = lower value 1 | locus YOR270C, strain vph1, stronger effect = lower value 0.915 | locus YOR290C, strain snf2, stronger effect = lower value 0.989 | locus YOR316C, strain cot1, stronger effect = lower value 1.01 | locus YPL051W, strain arl3, stronger effect = lower value 1.01 | locus YPL078C, strain atp4, stronger effect = lower value 1.02 | locus YPL106C, strain sse1, stronger effect = lower value 1 | locus YPL240C, strain hsp82, stronger effect = lower value 0.974 | [18] 1.01 | locus YPR119W, strain clb2, stronger effect = lower value 0.997 | locus YPR141C, strain kar3, stronger effect = lower value 0.997 | locus YPR163C, strain tif3, stronger effect = lower value 1 | locus YPR167C, strain met16, stronger effect = lower value 1 | strain wtn01, stronger effect = lower value 0.987

CCCCCCCc1c(O)c2ccccc2[nH]c1=O
inactive: [4] 1.01 | [5] 0.998 | locus YCL061C, strain MRC1, stronger effect = lower value 1.01 | [6] 1 | [19] 0.962 | [7] 1.01 | [8] 1 | [9] 1.01 | [10] 0.989 | [20] 1 | [11] 1 | [12] 1 | [21] 1 | [13] 1.01 | [14] 1.01 | [22] 1.01 | [23] 1.01 | [15] 1.02 | [24] 1.01 | [25] 1.02 | [16] 1.01 | [1] 0.961 | [2] 1.01 | [17] 1.01 | [26] 1.03 | [27] 0.997 | [28] 1.02 | [3] 1.02 | [18] 1.02 | [29] 1.07

O=c1[nH]c2cccnc2[nH]c1=O
inactive: [4] 0.999 | [5] 1.02 | [6] 1.01 | [19] 0.995 | [7] 1 | [8] 1.01 | [9] 0.997 | [10] 1.03 | [20] 1 | [11] 0.992 | [12] 1.01 | [21] 0.969 | [13] 0.995 | [14] 1 | [22] 1 | [23] 1.01 | [15] 0.979 | [24] 1.02 | [25] 1.03 | [16] 1.01 | [17] 1.04 | [26] 1.04 | [27] 0.998 | [28] 1.01 | [3] 0.965 | [18] 1.01 | [29] 1.06
